Bioassay records from PubChem BioAssay.
MazF activator: activators of E. coli MazEF toxin-antitoxin RNase | activation, % at 20 µM | FAM/BHQ RNA-DNA oligo cleavage fluorescence, 5 h | AID 504720 | 350,000 tested, 0.32% active; in the data active = activation above about 50%
Bead autofluor: counter-screen for toxin protease inhibitors: compound fluorescence. compound autofluorescence counterscreen, microsphere flow cytometry; hits give high values. fluorescence intensity (no concentration beside the values). 360,000 tested, 3.1% active. AID 624483; in the data active = fluorescence intensity above about 16000; inconclusive = no clear call, values can overlap the other calls
Anthrax LF prot: inhibitors of Bacillus anthracis lethal factor protease. multiplex microsphere protease cleavage assay, LF. inhibition, % at 10 µM. 360,000 tested, 0.12% active. AID 588501; note: plate controls were buffer without enzyme for full effect and enzyme alone for no effect
Target sequence (P15917 whole entry, looked up): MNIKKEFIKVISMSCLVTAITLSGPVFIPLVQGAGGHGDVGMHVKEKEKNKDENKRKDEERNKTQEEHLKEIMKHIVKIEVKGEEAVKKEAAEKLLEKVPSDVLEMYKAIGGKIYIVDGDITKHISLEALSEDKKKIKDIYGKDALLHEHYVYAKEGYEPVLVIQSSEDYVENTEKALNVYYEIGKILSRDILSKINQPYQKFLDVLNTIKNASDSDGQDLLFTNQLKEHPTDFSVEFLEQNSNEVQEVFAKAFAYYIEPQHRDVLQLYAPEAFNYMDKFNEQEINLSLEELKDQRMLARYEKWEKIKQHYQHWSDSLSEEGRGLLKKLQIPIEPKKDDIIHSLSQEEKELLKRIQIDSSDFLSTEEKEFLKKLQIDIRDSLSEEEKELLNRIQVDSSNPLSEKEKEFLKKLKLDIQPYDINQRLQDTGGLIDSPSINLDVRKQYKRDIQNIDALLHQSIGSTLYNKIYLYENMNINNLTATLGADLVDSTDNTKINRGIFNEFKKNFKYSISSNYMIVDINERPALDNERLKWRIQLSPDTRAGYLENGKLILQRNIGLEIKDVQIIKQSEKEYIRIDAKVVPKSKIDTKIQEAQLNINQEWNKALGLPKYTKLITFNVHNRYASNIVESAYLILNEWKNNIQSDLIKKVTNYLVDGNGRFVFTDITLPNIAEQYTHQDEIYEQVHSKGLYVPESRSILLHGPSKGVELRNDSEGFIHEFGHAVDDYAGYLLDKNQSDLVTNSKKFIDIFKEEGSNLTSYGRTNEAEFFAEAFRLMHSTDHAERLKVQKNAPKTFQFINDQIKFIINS
SSB-PriA inh: inhibitors of Klebsiella pneumoniae PriA binding to SSB C-terminal tail | inhibition, % at 33 µM | 430,000 tested, 0.6% active | AlphaScreen SSBct-PriA binding, biotinylated peptide; in the data active = inhibition mostly above about 37%, no sharp cut-off; inactive = mostly below about 20%;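 note: plate controls were negative control peptide for no effect and reference peptide for full effect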
BoNT F protease: inhibitors of Botulinum neurotoxin F light chain protease; inhibition, % at 10 µM; 360,000 tested, 0.22% active; Multiplex microsphere protease cleavage assay, flow cytometry; in the data active = inhibition above about 35%, passing the limit was not always enough; inconclusive = no clear call, values can overlap the other calls; note: plate controls were buffer without enzyme for full effect and enzyme alone for no effect
BoNT-A LC inh2: BoNT A light chain protease inhibition | multiplex microsphere protease substrate cleavage, flow cytometry | inhibition, % at 10 µM | 360,000 tested, 0.17% active | AID 588499; note: plate controls were buffer without enzyme for full effect and enzyme alone for no effect
* marks the source's active call; other numbers are inactive results; ? = inconclusive; . = no result shown. Most compounds without a hit are left out; they make up all but 3.3% or so of the library. Cut-off read from the data, not from the text of the source, unless noted: active = inhibition above about 30%; inconclusive = no clear call, values can overlap the other calls; inactive = below that.

SMILES | MazF activator | Bead autofluor | Anthrax LF prot | SSB-PriA inh | BoNT F protease | BoNT-A LC inh2
O=[N+]([O-])c1ccccc1Nc1ccccc1 | 3.4 | 4190 | -2.2 | 69.9* | 3.0 | -0.8
CC(NS(=O)(=O)c1ccccc1)C(N)=O (configuration not stated) | 1.9 | 17096* | -7.1 | -1.2 | -3.4 | -2.1
CS(=O)(=O)N(CC(=O)Nc1cc(Cl)ccc1Cl)c1ccccc1 | -3.6 | 24006* | -2.1 | -14.0 | -3.8 | -1.8
Cc1ccc(Nc2nc(N)nc(CN3CCN(c4ccccc4)CC3)n2)cc1Cl | -3.1 | 21461* | -6.1 | 6.3 | -0.4 | ?
CCCN1CCCc2cc(CCNC(=O)c3c(F)cccc3F)ccc21 | . | . | . | 54.0* | . | .
COC(=O)c1ccccc1NC(=O)Cn1c(SC)c(F)cnc1=O | -3.9 | 19945* | -1.4 | -7.7 | 4.8 | 1.3
c1ccc(-c2nc(N3CCCCCC3)c3ccccc3n2)nc1 | 10.4 | 2112 | 5.9 | 86.7* | 3.9 | 0.7
CCCN1CCCc2cc(CCNC(=O)C(=O)Nc3ccc(OCC)cc3)ccc21 | . | . | . | 20.0 | . | .
CCN(CC)c1ccc2cc(/C(N)=N\NC(C)=O)c(=O)oc2c1 | . | . | . | -16.0 | . | .
CN1CCN(C2CCCCCC2)CC1 | 2.2 | 23426* | 0.5 | -1.4 | 0.0 | -0.9
COc1ccc(NS(=O)(=O)c2cccc(C(=O)NCC(c3ccc(OC)cc3)N3CCCCC3)c2)cc1 (configuration not stated) | 2.0 | 7419 | -2.6 | 12.1 | -9.9 | -1.0
C=CCn1c(Cc2c[nH]c3ccccc23)nnc1SCC(=O)NCc1ccccc1 | -1.2 | 23009* | -3.4 | -1.3 | -3.0 | -1.6
Cc1ccccc1-c1ccc(N2CCN(C(=O)c3ccccn3)CC2)nn1 | . | . | . | -17.0 | . | .
CC(=O)Nc1ccc(NC(=O)CN(c2cccc(C)c2)S(C)(=O)=O)cc1 | -11.7 | 22430* | -1.5 | 0.1 | -2.8 | -0.2
CCOC(=O)C1=C(C)N=c2sc(=Cc3ccc(OCC(=O)O)c(OC)c3)c(=O)n2C1c1ccc(Cl)cc1 (configuration not stated) | . | . | . | -2.0 | . | .
COc1ccc(CCNC(=O)c2cnn(-c3ccc(C)c(C)c3)c2NC(=O)c2ccco2)cc1OC | -4.3 | 22833* | -0.7 | -6.2 | 5.9 | ?
Cc1ccc2c(c1)NC(=O)CC(c1ccccc1)=N2 | 1.4 | 2714 | -1.5 | -2.4 | -1.4 | 0.2
CCOc1ccc2nc(Nc3nc(CSc4nnnn4-c4ccccc4)cc(=O)[nH]3)nc(C)c2c1 | -76.3 | 20506* | 2.7 | -13.9 | 0.7 | ?
O=C(NCc1cccnc1)c1ccccn1 | 9.4 | 22039* | 0.7 | -3.0 | 2.3 | 2.3
CN(C)CCCN(C(=O)Cc1ccc2c(c1)OCO2)c1nc2ccc(Cl)cc2s1 | . | . | . | 6.0 | . | .
CCC(Sc1nc2sc(C(=O)OC)c(C)c2c(=O)n1N)C(=O)N(CC)CC (configuration not stated) | 0.0 | 21202* | -5.6 | -3.5 | 1.1 | 2.0
Cc1cc(NC(=O)CCn2cnc3c(cnn3C(C)(C)C)c2=O)c2ccccc2n1 | . | . | . | -20.0 | . | .
O=C(CC1CCCCN1S(=O)(=O)c1ccc(F)cc1)NC1CCCC1 (configuration not stated) | . | . | . | 13.0 | . | .
Oc1ccc(CSc2ncccn2)c2cccnc12 | . | . | . | 76.0* | . | .
CN(C)c1ccc(C(CNC(=O)c2cc3ccccc3oc2=O)N2CCc3ccccc3C2)cc1 (configuration not stated) | . | . | . | -7.0 | . | .
SMILES | MazF activator | Bead autofluor | Anthrax LF prot | SSB-PriA inh | BoNT F protease | BoNT-A LC inh2
CC(=O)Nc1ccc(S(=O)(=O)NC2(C(F)(F)F)NC(=O)N(c3ccccc3F)C2=O)cc1 (configuration not stated) | 0.0 | 2271 | -0.5 | 4.9 | 0.5 | -0.3
O=C(Nc1ccc(-c2nc3ccccc3[nH]2)cc1)c1ccc(Cl)s1 | . | . | . | -20.0 | . | .
CCc1cc(OCCCSc2nc(C)cc(=O)[nH]2)ccc1Cl | -12.3 | 24555* | -0.1 | -21.8 | -2.9 | ?
COc1cccc(N2CC(C(=O)Oc3ccc4ccccc4c3)CC2=O)c1 (configuration not stated) | 1.7 | 10482 | -21.4 | -4.2 | -10.4 | -1.1
CC(C)=CCc1cc(-c2oc3cc(O)cc(O)c3c(=O)c2O)ccc1O | 57.4* | 4124 | -14.3 | 26.6 | -16.4 | 0.4
CC(C(=O)Nc1ccc(C(=O)O)cc1)N1C(=O)c2ccccc2C1=O (configuration not stated) | 3.2 | 20892* | -2.5 | -14.1 | -1.8 | -0.3
O=C(NCC1CCN(Cc2cccs2)CC1)C(=O)Nc1ccc2c(c1)OCCO2 | . | . | . | -12.0 | . | .
CCOC(=O)C1(Cc2ccccc2C)CCCN(C(=O)c2ccnn2C)C1 (configuration not stated) | -1.2 | 2225 | -0.8 | -10.1 | 0.5 | 0.1
CCOc1ccc(CC(=O)Nc2ccc(Cl)c(N3CCCS3(=O)=O)c2)cc1 | . | . | . | -4.0 | . | .
